Giardia FBPA inh = blocks Giardia fructose-bisphosphate aldolase activity; purified Giardia FBPA; A8B2U2; Potency, µM (highest dose often 59.6 µM), for the others: at the highest dose activity, negative = inhibition, most hits filed as inhibitors; AID 2451; actives 0.71% (n = 290,000); further: potency means the concentration at half of the fitted maximal effect; on the % scale 0 is the no-effect control and ±100 the full control effect; nearly all actives have a fitted effect of over 55% in size
Target sequence (A8B2U2 whole entry, looked up): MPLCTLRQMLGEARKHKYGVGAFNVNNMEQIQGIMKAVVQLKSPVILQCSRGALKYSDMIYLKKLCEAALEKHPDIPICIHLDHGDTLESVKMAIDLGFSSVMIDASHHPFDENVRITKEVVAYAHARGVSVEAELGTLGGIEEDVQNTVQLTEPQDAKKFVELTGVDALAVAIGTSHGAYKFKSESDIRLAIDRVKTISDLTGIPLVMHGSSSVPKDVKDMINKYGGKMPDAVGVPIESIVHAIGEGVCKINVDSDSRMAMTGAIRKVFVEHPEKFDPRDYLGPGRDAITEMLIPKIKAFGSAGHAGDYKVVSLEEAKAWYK
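Giardia FBPA (40 nM reagent) was preincubated 10 min at RT with compound (up to 57.5 uM final), then substrate plus GAPDH/TPI/NAD/arsenate coupling system with diaphorase/resazurin was added; resorufin fluorescence (525/598 nm) was read after 20 min.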
CHX counter = counter-screen hit for Shiga toxin inhibitors, cycloheximide; cell reporter, cycloheximide protein synthesis inhibition counterscreen; max response, %; actives 12% (n = 300,000); AID 2314; in the data active means max response mostly above about 13%, no sharp cut-off; inactive means mostly below about 14%; further: read at 38.3 µM for the half of the compounds with a filed dose; 0% is about no effect
Tb PYK inh = inhibitors of Trypanosoma brucei pyruvate kinase; Q57TT1; TbPYK enzyme, Kinase-Glo Plus ATP luminescence, 45 min; Potency, µM (doses to about 76.8 µM), for inactives: top-dose activity, negative = inhibition, most hits filed as inhibitors; actives 0.12% (n = 410,000); AID 624173; further: potency means the concentration at half of the fitted maximal effect; on the % scale 0 is the no-effect control and ±100 the full control effect; nearly all actives have a fitted effect of over 50% in size
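Luminescent Kinase-Glo Plus end-point after 45 min room-temperature reaction of T. brucei pyruvate kinase started with 130 uM ADP (final). Buffer TEA 50 mM pH 7.2 with KCl, MgCl2, BSA, Tween-20; titration-based qHTS with fitted concentration-effect curves.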
Shiga toxin inh = Shiga toxin inhibition. AID 2315. inhibition, % at 38.7 µM. actives 9.2% (n = 290,000). Vero cells, Shiga toxin protein synthesis inhibition reporter; in the data active means inhibition mostly above about 28%, no sharp cut-off; inactive means mostly below about 43%; further: 0% is about no effect
LmPK inh = inhibitors of Leishmania mexicana pyruvate kinase | Potency, µM (titrated, usually from 57.5 µM), without a hit: top-dose activity change, negative = inhibition, most hits filed as inhibitors | AID 1721 | Q27686 | actives 0.37% (n = 290,000) | purified LmPK, Kinase-Glo ATP luminescence, 1 h; further: potency means the concentration at half of the fitted maximal effect; on the % scale 0 is the no-effect control and ±100 the full control effect
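Kinase-Glo luminescence read after 1 h RT reaction of 0.1 nM LmPK with 0.5 mM PEP and 0.1 mM ADP. Activity scaled between uninhibited and enzyme-free controls.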
Sm TGR inh = S. mansoni TGR enzyme inhibition; purified TGR, DTNB reduction, TNB absorbance 405 nm; Potency, µM (titrated, usually from 114 µM), inactives show at the top dose activity change, negative = inhibition, hits mostly inhibitors; actives 3% (n = 360,000); AID 485364; further: potency means the concentration at half of the fitted maximal effect; on the % scale 0 is the no-effect control and ±100 the full control effect; nearly all actives have a fitted effect of over 60% in size
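Kinetic colorimetric format: TGR-catalysed, NADPH-driven DTNB reduction monitored via TNB absorbance. Enzyme dispensed at 20 nM; compound exposure 15 min at room temperature before reaction start.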
Numbers without * were called inactive; ? = inconclusive; / = no result given; + = active, no number; [ ] = another dose, or the depositor's remark. This is one part of a sample in which hits are shown more often than they occur. Unless noted, the call rests on the fitted dose curve; in most records, active means well fitted curve in the direction sought with a large enough effect; inconclusive means small, poorly fitted or top-dose-only effect, or another doubt; inactive means no such curve, though single readings can be large; an effect the other way counts as inactive or inconclusive.

SMILES	Giardia FBPA inh	CHX counter	Tb PYK inh	Shiga toxin inh	LmPK inh	Sm TGR inh
COc1ccc(C2=Nn3c(nnc3-c3ccccc3O)SC2)cc1OC	6.3%	6.8	/	-1.3	/	/
COc1ccc(Cc2nc(-c3ccc(Br)cc3)no2)cc1	-0.8%	28.6*	-4.9%	30.5*	-3.2%	16.1%
O=C(Nc1ccc(-c2nc3cccnc3s2)cc1)C1CCCO1 (stereo not drawn)	8.4%	17.4	?	13.2	14.1µM*	-4.4%
COC1CCCN(C(=O)c2ccc3oc(Cc4ccc(Cl)cc4)nc3c2)C1 (stereo not drawn)	/	-0.1	3.1%	24.7	-3.6%	-24.7%
CC(=O)c1ccc(NC(=O)CCc2c(C)nc3ncnn3c2C)cc1	0.3%	21.3*	1.2%	61.3*	-3.8%	-1.4%
Cc1ccc(-c2cc(C(=O)NCCCN3CCOCC3)c3ccccc3n2)cc1C	-16.9%	8.3	-3.1%	46.5*	4.0%	-10.8%
COC(=O)[C@]12CCCCC=C1N(Cc1cccc3ccccc13)C(=O)[C@H](CC(=O)NCCCN1CCCC1=O)C2	/	/	1.8%	/	/	/
c1csc(-c2nnc(N3CCOCC3)c3ccccc23)c1	1.2%	1.8	-5.0%	-9.4	-4.9%	2.5%
Cc1cccc(C(=O)NC(=O)Nc2ccc(-n3nc(C(F)(F)F)cc3C(F)(F)F)cc2)c1	/	/	-11.7%	/	/	0.5%
COCC(C)N=C1NN=C(c2c[nH]c3ccccc23)CS1 (stereo not drawn)	1.9%	63.7*	-6.1%	53.4*	0.0%	1.6%
CC(C)c1ccc(Nc2nc(CC(=O)O)cs2)cc1	-4.2%	48.6*	0.0%	108.2*	-6.0%	3.7%
CCN=C1NN=C(c2c[nH]c3ccccc23)CS1	-12.5%	32.2*	?	38.4*	-8.3%	4.1%
CC1=Nc2ccccc2N=C(NC(=O)c2ccccc2)C1c1ccc(Cl)cc1 (stereo not drawn)	-8.9%	-0.4	-0.1%	-4.1	0.5%	-2.6%
CC1CCN(c2nc(-c3cccnc3)nc3scc(-c4ccccc4)c23)CC1	7.1%	-2.6	-8.2%	11.9	2.7%	4.7%
COc1cc(/C=N/NC(=O)c2ccoc2C)ccc1O	0.3%	37.3*	-14.4%	59.1	?	-11.6%
COC(=O)c1c(C)sc(-c2c(-c3ccc(F)cc3)[nH]c3[nH]c(=O)[nH]c(=O)c23)c1O	/	/	-18.5%	/	/	?
O=C1CC(NC23CC4CC(CC(C4)C2)C3)C(=O)N1c1ccc2c(c1)OCO2 (stereo not drawn)	-5.0%	2.1	-5.8%	12.1	-1.7%	44.7µM*
CCOc1ccc(NC(=O)CC2C(=O)N(c3ccc(Cl)cc3)C(=O)N2Cc2cccs2)cc1 (stereo not drawn)	/	/	0.6%	/	/	9.2%
Cc1nc(NC(=O)C2CCCC2)sc1Cc1ccc2c(c1)OCO2	-3.9%	21.5*	-18.2%	52.3	2.8%	0.0%
CC(=O)N=Cc1c(C)c(C#N)c(=O)n(C)c1O	8.89µM*	1.6	0.6%	-6.3	0.6%	-20.8%
C/C(=N\Nc1ccc([N+](=O)[O-])cc1)c1ccc(N)cc1	-3.8%	34.1*	1.9%	68.1*	-3.7%	-35.6%
O=C(NCc1ccc(F)cc1)C1CC(=O)N(Cc2ccco2)C1 (stereo not drawn)	/	13.0	-8.7%	6.1	3.4%	39.8µM*
Cc1nc(-c2cccc(NC(=O)c3ccco3)c2)cs1	/	26.7*	-1.7%	45.0	-5.1%	-4.3%
Cc1cc(C)c(Cn2c(CCNC(=O)c3ccco3)nc3ccccc32)c(C)c1	/	/	-1.8%	/	/	-0.1%
C=CCC(=O)N1CCCC(CNC(=O)c2ccc(-c3ccccc3)cc2)C1 (stereo not drawn)	-0.3%	9.2	-0.6%	11.3	4.3%	1.3%
SMILES	Giardia FBPA inh	CHX counter	Tb PYK inh	Shiga toxin inh	LmPK inh	Sm TGR inh
CCCOc1ccc(C(=O)Nc2ccc(NC(=O)c3cccs3)cc2)cc1	5.2%	13.3	-3.0%	49.5*	1.6%	2.0%
Cc1cc(Br)ccc1SCC(=O)N1CCN(S(=O)(=O)c2ccccc2)CC1	/	32.9*	-2.9%	38.3*	-7.0%	-12.9%
COc1cccc(C(C)(O)c2nc(/C=C/c3ccccc3)cs2)c1 (stereo not drawn)	/	/	4.3%	/	/	/
CCOc1ccccc1Oc1coc2cc(O)ccc2c1=O	1.3%	-1.5	3.1%	3.3	-19.3%	-1.2%
C=CCOc1ccc(CNCc2cccnc2)cc1	-12.9%	8.5*	3.1%	14.8	-5.4%	3.7%
COc1ccc(CCNC(=O)c2cc3c(s2)-c2c(C)cccc2OC3)c(OC)c1	/	/	2.6%	/	/	6.0%
Clc1nc(-c2ccccn2)nc2scc(-c3ccccc3)c12	8.3%	92.6*	1.1%	+	-15.7%	-11.9%
Cc1cccc(CNc2nc(-c3ccc4c(c3)OCO4)nc3ccccc23)c1	-3.5%	/	/	/	/	/
O=C(O)C(Cc1ccc(Cl)cc1)NS(=O)(=O)c1ccc(Cl)cc1 (stereo not drawn)	22.2%	-4.2	-3.0%	-4.3	1.3%	-2.5%
COc1ccccc1C(=O)Nc1nnc(-c2ccco2)s1	-0.9%	42.1*	2.8%	133.0*	1.7%	-0.8%
c1cncc(-c2csc(-c3cccnc3)n2)c1	5.0%	8.7	-8.1%	26.8	-6.4%	13.1%
COc1ccc(NC(=O)CSCc2ccccc2C)cc1	-7.4%	54.4*	-11.5%	64.9*	-5.1%	4.0%
CN(C)c1ccc(NC(=O)CCSc2nc(-c3ccco3)cc(C(F)(F)F)n2)cc1	/	/	-18.9%	/	/	0.6%
COc1ccc(CCNC(=O)c2ccccc2Cl)cc1OC	4.9%	-2.1	0.4%	2.4	-8.8%	12.5%
O=C(O)c1cccc(N/N=C/c2cccc3ccccc23)c1	2.7%	73.9*	-9.3%	164.9*	4.4%	0.0%
NNC(=O)[C@H](Cc1ccccc1)NC(=O)Nc1ccc2c(c1)OCCO2	1.0%	1.7	0.9%	-3.4	4.5%	17.4%
Cc1ccc2oc(C(=O)N(Cc3cccc(F)c3)C3CCS(=O)(=O)C3)c(C)c2c1 (stereo not drawn)	/	/	0.4%	/	/	10.4%
COc1ccc(-c2cc(C(=O)N3CCN(C(c4ccccc4)c4ccccc4)CC3)no2)cc1OC	-1.2%	2.2	1.8%	25.1	2.5%	4.8%
CCOc1ccc(NC(=O)CSc2nnc(CC)c(CC)n2)cc1	/	/	-6.1%[15.4 µM]	/	/	5.3%
Cc1ccc(Cl)c(OCC(=O)NCc2ccco2)c1	6.0%	23.9*	-12.4%	33.1	6.7%	17.3%
CCOC(=O)c1ccc(CNCc2ccccc2)cc1	-6.8%	29.5*	-6.7%	50.1*	0.5%	-5.8%
CN1CCN(CCCNC(=O)Cn2c(-c3cccs3)cc3cc(Cl)ccc32)CC1	/	/	-2.1%	/	/	-16.6%
CC(C)CN1CCC(=O)N([C@H](CSc2ccccc2)Cc2ccccc2)CC1	10.5%	-0.3	-4.9%	5.3	-7.2%	?
Cc1ccc(CN2C(=O)c3ccccc3S(=O)(=O)c3ccc(C(=O)OCC4CCCO4)cc32)cc1 (stereo not drawn)	/	/	3.6%	/	/	7.3%
Cc1cc(=O)[nH]c(N/N=C/c2cccs2)n1	26.4%	23.3*	3.6%	-8.9	-16.7%	-11.1%

Screening results (PubChem BioAssay)
